We go through seven compounds from PubChem BioAssay (NCI).

Compounds without any hit were thinned out: in the full panel of roughly 83,000, 20% have a hit.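 Growth was measured after 48 h exposure to one concentration of compound in 96-well plates. Values under 10 count as active.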 Values without a mark were called inactive. Calls of active or inactive are those of the source.

Among the test systems are NCI-H23 lung; NCI-H226 lung; NCI-H322M lung; HOP-62 NSCLC; NCI-H460 lung; HOP-92 NSCLC; NCI-H522 lung; 786-0 renal; COLO 205 colon; DU-145 prostate; K-562 leukemia; MALME-3M melanoma; MDA-MB-231 breast; RXF 393 renal; SF-268 CNS; SF-295 CNS; SF-539 CNS; UACC-257 melanoma; M14 melanoma; A549/ATCC NSCLC.
Holding throughout (test): NCI-60 one-dose screen, 48 h (100 = growth as untreated, 0 = no growth, -100 = all killed)
Common to all, as to conditions: 10 µM unless noted

Consider `CSc1nc(CC(C)C)c(C#N)c(=O)n1C`, for which the growth is 66.8% in the assay on NCI-H23 lung; 60.3% in the assay on NCI-H226 lung; 84.7% in the assay on NCI-H322M lung; 79.3% in the assay on HOP-62 NSCLC; 83.3% in the assay with NCI-H460 lung; 8.54% (active) in the assay with HOP-92 NSCLC. The growth with NCI-H522 lung was 39.2%; with 786-0 renal, 57.9%; in the assay with COLO 205 colon it was 43.3%; in the assay with DU-145 prostate it was 70.7%; in the assay on K-562 leukemia it was 68.8%; with MALME-3M melanoma, 58.4%. Further, the growth in the assay on MDA-MB-231 breast is 47.3%; in the assay on RXF 393 renal, 58.7%; with SF-268 CNS, 65.7%; in the assay on SF-295 CNS it was 73.9%; in the assay on SF-539 CNS, 75.9%; with UACC-257 melanoma, 78.6%. Also, in the assay on M14 melanoma, the growth was 70.7%.

With `COc1cc(C(=O)n2nc(NCCCc3ccccc3)c3cc(N)ccc32)cc(OC)c1OC`, the growth with NCI-H23 lung is 92.8%; in the assay with NCI-H226 lung, 89.7%; in the assay on NCI-H322M lung, 106%; with HOP-62 NSCLC it was 93.5%; in the assay with NCI-H460 lung, 102%; with HOP-92 NSCLC, 88.9%. The growth with NCI-H522 lung was 74.6%; in the assay with 786-0 renal, 96.1%; in the assay with COLO 205 colon, 113%; in the assay with DU-145 prostate it was 106%; in the assay on K-562 leukemia, 88.9%; with MALME-3M melanoma it was 100%. Besides, the growth with MDA-MB-231 breast is 83.1%; in the assay with RXF 393 renal, 101%; with SF-268 CNS it was 96.7%; with SF-295 CNS it was 81%; in the assay on SF-539 CNS it was 93.1%; in the assay on UACC-257 melanoma, 120%.

For `Cn1cc(-c2ccc3occ(-c4cccc(-c5ccncc5)c4)c3n2)cn1`, the growth is 19.5% in the assay on NCI-H23 lung; 33.6% in the assay on NCI-H226 lung; 34.3% in the assay on NCI-H322M lung; 13.9% in the assay with HOP-62 NSCLC; 13.5% with NCI-H460 lung; 50.6% in the assay with HOP-92 NSCLC. The growth with NCI-H522 lung was -18.5% (active); with 786-0 renal, 17.7%; in the assay on COLO 205 colon, 14.7%; in the assay with DU-145 prostate, 26.9%; in the assay with K-562 leukemia it was 8.55% (active); in the assay on MALME-3M melanoma, 21.2%. For the same compound, the growth with MDA-MB-231 breast is 35.4%; in the assay with RXF 393 renal, 4.67% (active); in the assay with SF-268 CNS it was 28.5%; in the assay on SF-295 CNS it was 1.64% (active); with SF-539 CNS it was -23% (active); with UACC-257 melanoma, 40.9%. The growth in the assay on M14 melanoma was 1.71% (active).

Consider `Cn1ccnc1C(=O)/C=C/c1ccc(C(=O)Nc2c(F)c(F)c(F)c(F)c2F)cc1`, for which the growth is -28.5% (active) with NCI-H23 lung; 13% in the assay with NCI-H226 lung; 6.92% (active) in the assay with NCI-H322M lung; 1.97% (active) in the assay on HOP-62 NSCLC; -41% (active) with NCI-H460 lung; 49.7% with HOP-92 NSCLC. For the same compound, the growth with NCI-H522 lung is 4.29% (active); with 786-0 renal, -34.6% (active); in the assay on COLO 205 colon, -24.2% (active); in the assay on DU-145 prostate it was 12.3%; with K-562 leukemia it was 1.03% (active); in the assay on MALME-3M melanoma, 80.9%. Further, the growth is 7.97% (active) with MDA-MB-231 breast; -52% (active) in the assay on RXF 393 renal; 3.53% (active) in the assay on SF-268 CNS; 18.2% in the assay on SF-295 CNS; -69.9% (active) with SF-539 CNS; 73.7% with UACC-257 melanoma. The growth in the assay on M14 melanoma was 19.2%.

For `Cc1ccc(-c2nc(C#N)c(S(=O)(=O)n3nc(C)cc3N)o2)cc1`, the growth in the assay on NCI-H23 lung was 90.7%; in the assay with NCI-H226 lung, 94.1%; in the assay on NCI-H322M lung it was 91%; in the assay on HOP-62 NSCLC, 103%; in the assay with NCI-H460 lung, 99.7%; in the assay with HOP-92 NSCLC it was 72.8%. In addition, the growth was -15.8% (active) in the assay with NCI-H522 lung; 99.4% with A549/ATCC NSCLC; 78% in the assay with 786-0 renal; -32.3% (active) in the assay with COLO 205 colon; 108% in the assay on DU-145 prostate; -17.2% (active) in the assay on K-562 leukemia. In addition, the growth with MALME-3M melanoma is -63.3% (active); with MDA-MB-231 breast, 88.3%; in the assay on RXF 393 renal it was 76.8%; in the assay with SF-268 CNS it was 93.5%; with SF-295 CNS, 109%; with SF-539 CNS, 96.7%. Further, the values for the growth with UACC-257 melanoma and with M14 melanoma were 95.1% and 48.8%, respectively.

As to `CC(C)C(=O)Nc1ncc(C(=O)NCCN(Cc2ccccc2)C(=O)c2ccc(S(=O)(=O)Nc3ccccc3)cc2)s1`, the growth with NCI-H23 lung was 97.3%; with NCI-H226 lung it was 98%; in the assay on NCI-H322M lung, 98.9%; with HOP-62 NSCLC it was 94.3%; with NCI-H460 lung, 99.8%; in the assay with HOP-92 NSCLC it was 106%. The growth in the assay with NCI-H522 lung was 83.6%; with 786-0 renal, 96.6%; with COLO 205 colon, 118%; in the assay on DU-145 prostate it was 109%; in the assay on K-562 leukemia, 98.4%; in the assay on MALME-3M melanoma it was 111%. Besides, the growth with MDA-MB-231 breast was 96.5%; in the assay with RXF 393 renal it was 95%; with SF-268 CNS it was 89.5%; with SF-295 CNS it was 100%; with SF-539 CNS, 89.3%; in the assay with UACC-257 melanoma it was 105%. Also, the growth in the assay with M14 melanoma was 101%.

Regarding `Cc1ccc(C2(C)NC(=O)N(CC(=O)Nc3cccc(C)c3)C2=O)cc1` (stereo not drawn), the growth in the assay with NCI-H23 lung is 96.5%; in the assay with NCI-H226 lung, 84.5%; with NCI-H322M lung, 102%; with HOP-62 NSCLC it was 102%; with NCI-H460 lung it was 97.8%; in the assay on HOP-92 NSCLC, 63.8%. Besides, the growth in the assay with NCI-H522 lung is 77.2%; with 786-0 renal it was 104%; with COLO 205 colon, 116%; in the assay with DU-145 prostate, 110%; in the assay with K-562 leukemia it was 112%; with MALME-3M melanoma, 100%. Further, the growth in the assay with MDA-MB-231 breast is 99.4%; in the assay on RXF 393 renal, 101%; with SF-268 CNS, 104%; with SF-295 CNS it was 107%; in the assay with SF-539 CNS, 103%; in the assay with UACC-257 melanoma, 101%. Moreover, in the assay with M14 melanoma, the growth is 110%.
